Reference: PubChem BioAssay AID1259313 (Sanford-Burnham Center for Chemical Genomics, 2017)
About 8,500 (2.5%) of roughly 340,000 compounds were called active. The sample holds actives, similar compounds and a random draw of the others, so the mix is not that of the screen. Values without a mark were called inactive.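 The calls were made as follows: active = melting temperature shift of at least 10% of the positive control shift, at one fixed dose; inactive = the rest.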

The molecules below were run on Glutamate receptor ionotropic, NMDA 3A (GRIN3A) ligand-binding domain (assay: binders of NR3A ligand-binding domain, primary screen, biophysical, differential scanning fluorimetry, uHTS (AID 1259313)). Conditions: NR3A LBD differential scanning fluorimetry, at 25 µM, active compounds read high, 0% = protein alone, 100% = glycine-bound protein.
For COc1cc(C(=O)CCc2ccc3c(c2)OCO3)cc(OC)c1OC, the Tm shift relative to glycine control was 0.46%.
Cc1cccc(C)c1OCC(=O)NC(Cc1c[nH]c2ccccc12)C(=O)O (stereo not given) gave a Tm shift relative to glycine control of 0.33%.
With O=C(CSc1ccc(C(F)(F)F)cc1[N+](=O)[O-])NCCOc1ccccc1 the Tm shift relative to glycine control was -6.06%.
Work on CN1CCN(C(=O)c2ccc(NS(=O)(=O)c3ccccc3)cc2)CC1 yielded a Tm shift relative to glycine control of -0.09%.
Cc1cc(F)ccc1NC(=S)NCCc1ccccc1 was tested, and the Tm shift relative to glycine control was -1.3%.
For CSc1cccc(NC(=O)CSc2ccccc2)c1, the Tm shift relative to glycine control was -11.8%.
Work on O=C(C(=O)N1CCc2ccccc2C1)c1c[nH]c2ccccc12 yielded a Tm shift relative to glycine control of 1.51%.
In the case of Cc1cccc(OCCC(=O)OCc2csc(CC(=O)Nc3ccccc3C)n2)c1, the Tm shift relative to glycine control is reported as -1.22%.
With CC(C)c1cc(N=O)cc(C(C)C)c1O the Tm shift relative to glycine control was 14% (active).
For Cc1cc(C)c2nc(NC(=O)C3CCCO3)sc2c1 (stereo not given), the Tm shift relative to glycine control was -0.2%.
For COc1cccc(CNC(=O)c2nnn(CC(=O)Nc3cc(C)ccc3C)c2N)c1, the Tm shift relative to glycine control was 11.9% (active).
In the case of O=C(Nc1ccccc1C(=O)Nc1ccncc1)c1ccc([N+](=O)[O-])cc1, the Tm shift relative to glycine control is reported as -13.8%.
Work on O=C(NC(Cc1c[nH]c2ccccc12)C(=O)O)/C(=C/c1ccco1)NC(=O)c1ccccc1 (stereo not given) yielded a Tm shift relative to glycine control of 5.13%.
For O=C(COc1ccc(S(=O)(=O)Nc2cccc(C(F)(F)F)c2)cc1)N1CCOCC1, the Tm shift relative to glycine control was -0.84%.
O=C(CCN1C(=O)c2ccccc2C1=O)NNC(=O)c1ccc(Cl)cc1Cl showed a Tm shift relative to glycine control of -1.46%.
NS(=O)(=O)c1ccc(NS(=O)(=O)/C=C/c2ccccc2)cc1 showed a Tm shift relative to glycine control of -15.1%.
With COc1ccc(CCn2nnnc2C(c2ccccc2)N2CCN(C)CC2)cc1OC (stereo not given) the Tm shift relative to glycine control was 10.2% (active).
In the case of CCCCN(CC)C(=S)Nc1ccc2nc3n(c(=O)c2c1)CCCCC3, the Tm shift relative to glycine control is reported as 11% (active).
In the case of Cc1nn(-c2ccccc2)c(Cl)c1/C=C/C(=O)c1ccc(O)cc1, the Tm shift relative to glycine control is reported as 15.2% (active).
In the case of CC[C@@H](C)[C@H](NC(=O)CCc1c(C)c2cc3c4c(oc3c(C)c2oc1=O)CCCC4)C(=O)O, the Tm shift relative to glycine control is reported as 1.33%.
Nc1nonc1-n1nnc(C(=O)N/N=C/c2cc(Br)ccc2O)c1CSC1=NCCS1 was tested, and the Tm shift relative to glycine control was 11.5% (active).
With COC(=O)C(C)Oc1ccc2c(c1)O/C(=C\c1cccc(Br)c1)C2=O (stereo not given) the Tm shift relative to glycine control was -2.66%.
In the case of O=C(Nc1nnc(COc2ccccc2)s1)Nc1ccccc1F, the Tm shift relative to glycine control is reported as 1.33%.
With O=C(Nc1ccc(-c2nnc(-c3ccccc3)o2)cc1)c1ccc(Br)o1 the Tm shift relative to glycine control was 35.9% (active).
COc1cc(/C=N/NC(=O)Nc2ccccc2)ccc1OCCOc1ccccc1C showed a Tm shift relative to glycine control of -1.19%.
For COc1ccc(Br)cc1CN(C)CC(=O)Nc1cc(Cl)cc(Cl)c1, the Tm shift relative to glycine control was -14.8%.
CSc1ccc(Cl)c(C(=O)OCC(=O)N2CC(C)OC(C)C2)c1 (stereo not given) was tested, and the Tm shift relative to glycine control was 1.12%.
O=C(O)c1cccc(S(=O)(=O)N2CC=C(c3ccccc3)CC2)c1 showed a Tm shift relative to glycine control of 1.73%.
CC(=O)N1C(=O)/C(=C2\SC(=S)N(NC(=O)c3ccc(O)cc3)C2=O)c2ccccc21 was tested, and the Tm shift relative to glycine control was 21.7% (active).
COc1ccc(-c2cc(C(=O)N3CCN(Cc4ccc5c(c4)OCO5)CC3)on2)cc1OC was tested, and the Tm shift relative to glycine control was -2.25%.
CC(C)CNS(=O)(=O)c1ccc(C(=O)Nc2ccc3c(c2)OCO3)cc1 was tested, and the Tm shift relative to glycine control was -0.27%.
Molecule Cc1cc(=O)oc2cc(OCCC[n+]3ccccc3)ccc12 has a Tm shift relative to glycine control of -1.47%.
CCOC(=O)NN1C(=O)c2ccccc2NC1c1ccccc1O (stereo not given) was tested, and the Tm shift relative to glycine control was 1.62%.
Molecule O=C(COC(=O)c1cc(-c2cccs2)nn1-c1ccccc1)Nc1cc([N+](=O)[O-])ccc1Cl has a Tm shift relative to glycine control of -1.02%.
Work on Cc1ccoc1C(=O)Nc1cccc(Oc2ccccc2)c1 yielded a Tm shift relative to glycine control of -3.01%.
For CCCC(C(=O)n1nc(C)cc1C)C(NS(=O)(=O)c1ccc(C)cc1)c1ccccc1 (stereo not given), the Tm shift relative to glycine control was -0.23%.
For O=C1COc2ccc(NC(=O)N3CCN(c4ccc(F)cc4)CC3)cc2N1, the Tm shift relative to glycine control was -1.31%.
Molecule Nc1nnn(CC(=O)N/N=C/c2ccccc2)n1 has a Tm shift relative to glycine control of -2.09%.
CCCc1cc(-c2nc(-c3ccc(C)cc3)cs2)ccn1 showed a Tm shift relative to glycine control of -8.16%.
With Cc1ccc(Oc2nc3ccccc3n3c(C)nnc23)cc1 the Tm shift relative to glycine control was 12.7% (active).
O=C(CSc1ncn[nH]1)Nc1nc(-c2cccc([N+](=O)[O-])c2)cs1 was tested, and the Tm shift relative to glycine control was -2.42%.
In the case of O=C1NC(Nc2nc3ccccc3s2)(C(F)(F)F)C(=O)N1C1CCCCC1 (stereo not given), the Tm shift relative to glycine control is reported as 13.7% (active).
CCOC(=O)c1ccc(NC(=O)c2c(N)n(C)c(=O)[nH]c2=O)cc1 was tested, and the Tm shift relative to glycine control was 0.72%.
With COc1ccc2[nH]c3c(c2c1)CCN1C(=O)C(CC(=O)NCc2cccc(C(F)(F)F)c2)C[C@H](C(=O)N2CCOCC2)[C@@]31C (stereo not given in full) the Tm shift relative to glycine control was -2.74%.
Molecule CC1CN(c2cc(=O)n(-c3cccc(Br)c3)c(=O)[nH]2)CC(C)O1 (stereo not given) has a Tm shift relative to glycine control of 0.6%.
CCOC(=O)/C(C#N)=C\c1c(C)cc(C)c(COC(C)=O)c1C gave a Tm shift relative to glycine control of -1.41%.
Molecule CCOC(=O)c1sc(NC(=O)c2sc(C)nc2C)nc1C has a Tm shift relative to glycine control of 3.53%.
Molecule O=C(/C=C/Sc1ncn[nH]1)c1ccc(Cl)cc1 has a Tm shift relative to glycine control of -1.06%.
Work on Oc1[nH]c2ccccc2c1N=Nc1c(F)c(F)c(F)c(F)c1F yielded a Tm shift relative to glycine control of 9.33%.
Work on O=C(CCn1nnc2ccccc2c1=O)N[C@@H](Cc1c[nH]c2ccccc12)C(=O)O yielded a Tm shift relative to glycine control of -1.09%.
CC(C)(C)C1CCC(=NNC(=O)c2cc(-c3ccccc3)n[nH]2)CC1 (stereo not given) gave a Tm shift relative to glycine control of -5.15%.
In the case of CCOc1cc(/C=C/C(=O)OCC(=O)NCCN2C(=O)CSC2=O)ccc1OCC(C)C, the Tm shift relative to glycine control is reported as 0.08%.
Cc1cc2[nH]ncc2cc1NC(=S)NC(=O)c1ccccc1 was tested, and the Tm shift relative to glycine control was -2.48%.
For COc1ccc(CCNC(=O)CSCc2ccc(Br)cc2)cc1OC, the Tm shift relative to glycine control was 0.53%.
With COc1cccc(NC(C)=[N+](C)CCNS(=O)(=O)c2ccc(Cl)cc2)c1 the Tm shift relative to glycine control was -3.14%.
Work on O=C(COc1ccc2ccccc2c1)N1CCN(C(=O)c2cccs2)CC1 yielded a Tm shift relative to glycine control of 0.47%.
Molecule Cc1cc(C)c2cc(CN(Cc3cccs3)Cc3nnnn3CC3CCCO3)c(=O)[nH]c2c1 (stereo not given) has a Tm shift relative to glycine control of -5.51%.
O=C(O)c1cc(S(=O)(=O)N(Cc2ccccc2)c2cccc(C(F)(F)F)c2)ccc1Cl was tested, and the Tm shift relative to glycine control was 2.79%.
COc1ccc(Oc2coc3cc(OC(=O)c4cncc(Br)c4)ccc3c2=O)cc1 gave a Tm shift relative to glycine control of -4.3%.
With COc1cccc(/C=N/Nc2ccc(S(=O)(=O)Nc3ccccc3C(=O)O)cc2[N+](=O)[O-])c1O the Tm shift relative to glycine control was 22.4% (active).
CCC(C)(C)NC(=O)/C=C/c1cc(OC)c(OC)c(S(=O)(=O)N2CCc3ccccc32)c1 gave a Tm shift relative to glycine control of 0.08%.
Cc1cccc(Nc2nc3c(S(=O)(=O)c4ccccc4)nnn3c3ccccc23)c1C gave a Tm shift relative to glycine control of 1.31%.
Work on CCOC(=O)C[C@H]1c2ccc(C(F)(F)F)cc2S(=O)(=O)N1c1ccccc1 yielded a Tm shift relative to glycine control of -5.05%.
Cc1ccc(C(=O)OCC(=O)Nc2ccc(Cl)cn2)cc1S(=O)(=O)N1CCOCC1 was tested, and the Tm shift relative to glycine control was 3.32%.
In the case of Cc1cccc(NC(=O)NC(=S)NC(=O)c2ccccc2)c1, the Tm shift relative to glycine control is reported as 20.6% (active).
Cc1c(Cl)c([N+](=O)[O-])nn1CC(=O)NCCCN1CCOCC1 showed a Tm shift relative to glycine control of -0.8%.
With C=CCn1c(C23CC4CC(CC(C4)C2)C3)n[nH]c1=S the Tm shift relative to glycine control was 0.44%.
With COc1ccccc1N(CCOc1ccccc1)S(=O)(=O)c1ccccc1 the Tm shift relative to glycine control was 12.6% (active).
Work on COc1cc(/C=N/NC(=O)CCc2n[nH]c(=O)[nH]c2=O)ccc1O yielded a Tm shift relative to glycine control of 0.39%.
Cc1cc(=O)oc2cc(OC(C)C(=O)NCCc3ccc(S(N)(=O)=O)cc3)ccc12 (stereo not given) was tested, and the Tm shift relative to glycine control was -2.25%.
With C=C(C)COc1ccc(-c2n[nH]c(C)c2-c2ccccc2)c(O)c1 the Tm shift relative to glycine control was 10.9% (active).
CCOc1ccc(NC(=O)c2cc(C)nc3ccccc23)cc1 showed a Tm shift relative to glycine control of -0.84%.
With Cc1nn(C)cc1N1C(=O)c2cccc3c(N)ccc(c23)C1=O the Tm shift relative to glycine control was -0.63%.
With Cc1cccc([C@H]2[C@@H]3C=CC[C@@H](C)[C@@H]3C(=O)N2Cc2ccccc2)c1 the Tm shift relative to glycine control was 0.67%.
O=C(COC(=O)c1cccc(Br)c1)Nc1cccc2c1C(=O)c1ccccc1C2=O was tested, and the Tm shift relative to glycine control was 14.9% (active).
For Cc1cc(NCc2ccco2)n2c(nc3ccccc32)c1C#N, the Tm shift relative to glycine control was 19.7% (active).
O=C(O)/C=C/c1ccc(OCCCF)cc1 was tested, and the Tm shift relative to glycine control was -1.35%.
CNC(=O)c1sc(NCc2ccccc2OC)nc1C showed a Tm shift relative to glycine control of 0.18%.
With CCS(=O)(=O)Nc1cccc(-c2cc(-c3ccccc3)c3cc(C)ccc3n2)c1 the Tm shift relative to glycine control was 10.6% (active).
COc1cc(C2c3cc4c(cc3C(O)C3COC(=O)C23)OCO4)cc(OC)c1OC (stereo not given) showed a Tm shift relative to glycine control of 0.33%.
For CN(C)S(=O)(=O)c1ccc(NC(=O)COC(=O)c2n[nH]c3ccccc23)cc1, the Tm shift relative to glycine control was -2.54%.
Cc1ccc(CNC(=O)CCNS(=O)(=O)c2cccc3nonc23)cc1 was tested, and the Tm shift relative to glycine control was 17.3% (active).
CCOc1cccc(SCc2noc(C(=O)NC(C)C)c2C(=O)O)c1 gave a Tm shift relative to glycine control of -0.97%.
O=C(Nc1ccc2oc(-c3ccccc3F)nc2c1)c1ccco1 was tested, and the Tm shift relative to glycine control was -4.92%.
Cc1ccccc1N1CC(C(=O)Nc2ccc(S(=O)(=O)N3CCCC3)cc2)CC1=O (stereo not given) was tested, and the Tm shift relative to glycine control was -1.31%.
COc1ccc(/C=C/c2nnc(NC(=O)C(C)C)s2)cc1 showed a Tm shift relative to glycine control of 6.05%.
Work on CCN(Cc1ccncc1)C(=O)c1cccc(S(=O)(=O)N2CCOCC2)c1 yielded a Tm shift relative to glycine control of 0.46%.
With CCc1cccc(NC(=O)CCNS(=O)(=O)c2cccc3nonc23)c1 the Tm shift relative to glycine control was -1.5%.
Molecule CCOc1ccc(N/C=C/C(=O)c2ccccc2)cc1 has a Tm shift relative to glycine control of -12.3%.
CC(=O)Nc1ccc(NC(=O)COc2ccc(S(=O)(=O)NC(C)c3ccccc3)cc2)cc1 (stereo not given) gave a Tm shift relative to glycine control of 0.44%.
Molecule Cc1ccc(C(C(=O)NC2CCCCC2)N(C(=O)c2csnn2)C2CC2)o1 (stereo not given) has a Tm shift relative to glycine control of -0.78%.
Cc1nc2ccc(NC(=O)C3CCCCC3)cc2s1 was tested, and the Tm shift relative to glycine control was -3.66%.
O=C(COC(=O)c1ccc(O)cc1O)NC(=O)c1ccccc1 gave a Tm shift relative to glycine control of -11.9%.
CC1(C)O[C@@H]2CC3C4C[C@H](F)C5=CC(=O)C=CC5(C)C4C(O)CC3(C)[C@]2(C(=O)CO)O1 (stereo not given in full) showed a Tm shift relative to glycine control of -0.79%.
CCOC(=O)CCc1c(C)c2ccc(OCc3nn[nH]n3)c(C)c2oc1=O showed a Tm shift relative to glycine control of -2.57%.
